# Reference: paper PMC7862700, “An all-to-all approach to the identification of sequence-specific readers for epigenetic DNA modifications on cytosine”
# Tests used:
# Assay in all cases: DAPPL (digital affinity profiling via proximity ligation, sequencing); 10 mM Tris-HCl pH 7.5, 50 mM NaCl, 1 mM DTT, 4% glycerol, room temperature, 30 min; GST-TFs on glutathione beads, 16-mer random dsDNA library, 0.1% formaldehyde crosslink after washing; high values mean tight binding
# FEV = molecular target: T1, FEV (Homo sapiens, UniProt Q99581 1-238); details: protein: recombinant; tags: N-terminal GST; dsDNA, one strand shown
# T1 sequence: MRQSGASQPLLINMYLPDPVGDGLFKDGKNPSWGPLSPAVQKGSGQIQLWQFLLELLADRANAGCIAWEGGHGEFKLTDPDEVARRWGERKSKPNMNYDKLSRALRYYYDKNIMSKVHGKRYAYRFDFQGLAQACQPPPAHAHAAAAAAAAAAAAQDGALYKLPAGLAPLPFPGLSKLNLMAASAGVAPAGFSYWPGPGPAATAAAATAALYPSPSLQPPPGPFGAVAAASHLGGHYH
# In short: (§1)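 Binding signal is defined as a hexamer's read frequency for one factor over its frequency for the tag-only sample. To obtain reads, GST-fused human transcription factors were expressed in yeast, captured on glutathione beads, barcoded with DNA and pooled with that sample. Pools met 200 nmole of a 16-mer random double-stranded DNA library in Tris/NaCl/DTT/glycerol buffer for 30 min at room temperature before washing, 0.1% formaldehyde crosslinking, proximity ligation (BsaI/T4 ligase, 1 h, 37 °C), PCR and Illumina NextSeq500 sequencing.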
# ETV5 = ETV5 (Homo sapiens, UniProt P41161 1-510); details: protein: recombinant; tags: N-terminal GST; dsDNA, one strand shown
# Chain of ETV5 (P41161 whole entry): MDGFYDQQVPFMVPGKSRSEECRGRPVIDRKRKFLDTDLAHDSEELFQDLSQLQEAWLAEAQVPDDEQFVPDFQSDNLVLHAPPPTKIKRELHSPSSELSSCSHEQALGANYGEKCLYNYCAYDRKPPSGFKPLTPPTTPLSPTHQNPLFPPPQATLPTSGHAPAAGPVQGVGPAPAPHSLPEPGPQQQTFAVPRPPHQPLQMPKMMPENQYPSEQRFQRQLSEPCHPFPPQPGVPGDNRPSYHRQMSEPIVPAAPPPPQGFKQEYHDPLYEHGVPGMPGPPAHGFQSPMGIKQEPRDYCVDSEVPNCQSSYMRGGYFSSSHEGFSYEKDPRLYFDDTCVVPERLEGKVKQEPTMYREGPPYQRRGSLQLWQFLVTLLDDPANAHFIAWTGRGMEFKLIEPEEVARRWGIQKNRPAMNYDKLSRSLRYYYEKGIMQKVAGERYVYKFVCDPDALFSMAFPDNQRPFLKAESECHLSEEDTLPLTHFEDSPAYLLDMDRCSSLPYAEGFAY
# In short: as §1
# HSF1 = HSF1 (Homo sapiens, UniProt Q00613 1-529); details: protein: recombinant; tags: N-terminal GST; chain copies: 3; dsDNA, one strand shown
# Chain of HSF1 (Q00613 whole entry): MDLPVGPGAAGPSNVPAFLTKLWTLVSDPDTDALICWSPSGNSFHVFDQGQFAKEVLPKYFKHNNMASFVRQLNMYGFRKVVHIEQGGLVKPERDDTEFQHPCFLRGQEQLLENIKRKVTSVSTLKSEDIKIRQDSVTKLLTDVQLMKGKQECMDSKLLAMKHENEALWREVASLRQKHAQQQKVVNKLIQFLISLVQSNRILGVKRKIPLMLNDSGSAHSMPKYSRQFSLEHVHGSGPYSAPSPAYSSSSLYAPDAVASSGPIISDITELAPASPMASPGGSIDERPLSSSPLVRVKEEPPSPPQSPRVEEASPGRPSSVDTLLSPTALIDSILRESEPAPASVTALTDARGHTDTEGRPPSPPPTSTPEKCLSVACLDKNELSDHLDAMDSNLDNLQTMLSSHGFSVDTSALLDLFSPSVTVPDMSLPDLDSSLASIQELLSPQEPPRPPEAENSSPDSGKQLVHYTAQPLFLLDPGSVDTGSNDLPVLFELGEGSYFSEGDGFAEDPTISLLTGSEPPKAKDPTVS
# In short: as §1
# SPIC = molecular target: T2, SPIC (Homo sapiens, UniProt Q8N5J4 1-248); details: protein: recombinant; tags: N-terminal GST; dsDNA, one strand shown
# T2 sequence: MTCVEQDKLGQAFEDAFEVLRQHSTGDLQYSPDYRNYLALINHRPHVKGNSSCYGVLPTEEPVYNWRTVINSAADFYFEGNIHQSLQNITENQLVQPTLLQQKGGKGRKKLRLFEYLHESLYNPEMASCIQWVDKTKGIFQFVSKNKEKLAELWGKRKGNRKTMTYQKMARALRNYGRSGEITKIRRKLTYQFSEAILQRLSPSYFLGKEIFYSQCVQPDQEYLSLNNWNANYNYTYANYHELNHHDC
# In short: as §1
# ELF4 = ELF4 (Homo sapiens, UniProt Q99607 1-663); details: protein: recombinant; tags: N-terminal GST; dsDNA, one strand shown
# Chain of ELF4 (Q99607 whole entry): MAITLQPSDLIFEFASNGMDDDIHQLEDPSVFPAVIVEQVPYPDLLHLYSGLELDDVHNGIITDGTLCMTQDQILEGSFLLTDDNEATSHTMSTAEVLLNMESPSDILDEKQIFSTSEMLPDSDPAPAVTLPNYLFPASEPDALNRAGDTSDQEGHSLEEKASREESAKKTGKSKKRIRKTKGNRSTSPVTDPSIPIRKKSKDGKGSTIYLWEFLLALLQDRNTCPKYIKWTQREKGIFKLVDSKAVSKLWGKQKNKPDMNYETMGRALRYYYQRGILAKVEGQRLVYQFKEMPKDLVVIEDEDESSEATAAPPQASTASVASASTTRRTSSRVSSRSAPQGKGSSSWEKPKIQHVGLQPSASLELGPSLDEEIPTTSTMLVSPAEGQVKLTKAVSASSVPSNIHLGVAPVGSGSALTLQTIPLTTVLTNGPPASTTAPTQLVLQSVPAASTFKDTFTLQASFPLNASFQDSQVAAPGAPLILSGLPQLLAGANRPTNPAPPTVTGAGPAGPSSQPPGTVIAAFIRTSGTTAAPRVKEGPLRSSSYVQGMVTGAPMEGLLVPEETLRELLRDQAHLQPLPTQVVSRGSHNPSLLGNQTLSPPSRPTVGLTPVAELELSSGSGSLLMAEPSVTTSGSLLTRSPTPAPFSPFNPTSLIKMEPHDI
# In short: as §1
# ELK4 = molecular target: T3, ELK4 (Homo sapiens, UniProt P28324-2 1-405); details: protein: recombinant; tags: N-terminal GST; dsDNA, one strand shown
# T3 sequence: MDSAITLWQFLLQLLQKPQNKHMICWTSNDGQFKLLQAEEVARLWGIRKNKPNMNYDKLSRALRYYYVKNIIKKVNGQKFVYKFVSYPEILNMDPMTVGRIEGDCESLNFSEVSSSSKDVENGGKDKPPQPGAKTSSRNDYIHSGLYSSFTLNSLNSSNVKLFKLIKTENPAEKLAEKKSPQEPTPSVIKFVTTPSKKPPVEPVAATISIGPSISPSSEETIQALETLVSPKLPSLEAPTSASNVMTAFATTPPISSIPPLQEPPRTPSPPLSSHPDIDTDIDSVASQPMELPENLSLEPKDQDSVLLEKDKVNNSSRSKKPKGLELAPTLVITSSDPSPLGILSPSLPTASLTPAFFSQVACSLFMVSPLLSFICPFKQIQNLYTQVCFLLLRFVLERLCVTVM
# In short: as §1
# ETV2 = molecular target: T4, ETV2 (Homo sapiens, UniProt O00321 1-342); details: protein: recombinant; tags: N-terminal GST; dsDNA, one strand shown
# T4 sequence: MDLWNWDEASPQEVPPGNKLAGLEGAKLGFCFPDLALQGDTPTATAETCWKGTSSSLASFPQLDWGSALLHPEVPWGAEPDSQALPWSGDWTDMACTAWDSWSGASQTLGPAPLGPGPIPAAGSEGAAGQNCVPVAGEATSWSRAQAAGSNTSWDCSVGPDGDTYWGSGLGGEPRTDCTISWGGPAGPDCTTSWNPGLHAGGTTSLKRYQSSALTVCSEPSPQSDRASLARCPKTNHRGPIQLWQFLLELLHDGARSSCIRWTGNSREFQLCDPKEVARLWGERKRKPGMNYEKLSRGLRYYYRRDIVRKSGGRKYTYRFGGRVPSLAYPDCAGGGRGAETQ
# In short: as §1
# ELF3 = molecular target: T5, ELF3 (Homo sapiens, UniProt P78545 1-371); details: protein: recombinant; tags: N-terminal GST; dsDNA, one strand shown
# T5 sequence: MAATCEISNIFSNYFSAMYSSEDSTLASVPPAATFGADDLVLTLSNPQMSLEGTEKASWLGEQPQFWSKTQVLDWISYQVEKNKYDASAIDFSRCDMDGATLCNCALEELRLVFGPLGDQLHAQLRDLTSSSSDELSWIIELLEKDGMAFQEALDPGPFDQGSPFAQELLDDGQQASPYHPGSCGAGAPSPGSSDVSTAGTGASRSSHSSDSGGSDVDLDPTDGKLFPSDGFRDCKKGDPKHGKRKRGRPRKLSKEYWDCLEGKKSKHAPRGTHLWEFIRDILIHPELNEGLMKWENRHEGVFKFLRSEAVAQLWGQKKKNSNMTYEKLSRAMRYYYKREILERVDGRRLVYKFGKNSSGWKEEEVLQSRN
# In short: as §1
# CRX = CRX (Homo sapiens, UniProt O43186 1-299); details: protein: recombinant; tags: N-terminal GST; dsDNA, one strand shown
# Chain of CRX (O43186 whole entry): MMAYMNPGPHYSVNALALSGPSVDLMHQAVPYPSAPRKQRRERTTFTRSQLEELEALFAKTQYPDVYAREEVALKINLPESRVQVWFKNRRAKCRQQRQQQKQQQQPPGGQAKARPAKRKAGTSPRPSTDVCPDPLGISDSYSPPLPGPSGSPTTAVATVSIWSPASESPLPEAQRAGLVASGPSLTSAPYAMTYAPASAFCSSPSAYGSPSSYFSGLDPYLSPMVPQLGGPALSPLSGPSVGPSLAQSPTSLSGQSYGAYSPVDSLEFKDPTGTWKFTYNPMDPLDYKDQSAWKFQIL
# In short: as §1
# ETV1 = ETV1 (Homo sapiens, UniProt P50549 1-477); details: protein: recombinant; tags: N-terminal GST; dsDNA, one strand shown
# Chain of ETV1 (P50549 whole entry): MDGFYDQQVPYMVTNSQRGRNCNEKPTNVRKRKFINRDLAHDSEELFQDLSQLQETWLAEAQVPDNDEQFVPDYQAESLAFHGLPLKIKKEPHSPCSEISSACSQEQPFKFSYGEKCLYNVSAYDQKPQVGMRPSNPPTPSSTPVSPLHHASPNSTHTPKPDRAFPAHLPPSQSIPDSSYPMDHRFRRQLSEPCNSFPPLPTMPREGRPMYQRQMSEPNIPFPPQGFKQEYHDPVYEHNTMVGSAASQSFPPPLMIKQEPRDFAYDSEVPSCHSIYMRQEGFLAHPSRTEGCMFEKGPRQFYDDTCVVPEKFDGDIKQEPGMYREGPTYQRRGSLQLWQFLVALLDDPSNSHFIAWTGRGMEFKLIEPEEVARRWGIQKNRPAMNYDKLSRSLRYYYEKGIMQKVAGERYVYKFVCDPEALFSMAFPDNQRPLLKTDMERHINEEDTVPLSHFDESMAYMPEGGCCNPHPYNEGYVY
# In short: as §1
# ERF = molecular target: T6, ERF (Homo sapiens, UniProt P50548 1-548); details: protein: recombinant; tags: N-terminal GST; dsDNA, one strand shown
# T6 sequence: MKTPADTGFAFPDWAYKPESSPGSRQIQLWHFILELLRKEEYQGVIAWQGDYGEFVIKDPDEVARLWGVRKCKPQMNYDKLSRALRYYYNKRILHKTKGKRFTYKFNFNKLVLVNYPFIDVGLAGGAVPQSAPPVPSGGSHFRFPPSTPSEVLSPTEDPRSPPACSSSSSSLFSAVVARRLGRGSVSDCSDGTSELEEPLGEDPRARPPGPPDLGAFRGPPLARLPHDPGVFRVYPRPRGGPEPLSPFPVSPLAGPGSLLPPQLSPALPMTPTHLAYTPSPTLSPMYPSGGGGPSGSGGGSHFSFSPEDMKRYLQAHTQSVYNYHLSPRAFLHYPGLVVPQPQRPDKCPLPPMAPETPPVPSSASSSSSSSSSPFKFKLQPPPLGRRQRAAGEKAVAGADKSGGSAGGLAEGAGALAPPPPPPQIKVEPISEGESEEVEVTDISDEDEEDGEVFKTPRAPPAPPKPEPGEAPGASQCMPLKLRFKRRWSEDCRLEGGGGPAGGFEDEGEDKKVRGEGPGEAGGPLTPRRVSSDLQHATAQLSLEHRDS
# In short: as §1
# ETV3L = molecular target: T7, ETV3L (Homo sapiens, UniProt Q6ZN32 1-361); details: protein: recombinant; tags: N-terminal GST; dsDNA, one strand shown
# T7 sequence: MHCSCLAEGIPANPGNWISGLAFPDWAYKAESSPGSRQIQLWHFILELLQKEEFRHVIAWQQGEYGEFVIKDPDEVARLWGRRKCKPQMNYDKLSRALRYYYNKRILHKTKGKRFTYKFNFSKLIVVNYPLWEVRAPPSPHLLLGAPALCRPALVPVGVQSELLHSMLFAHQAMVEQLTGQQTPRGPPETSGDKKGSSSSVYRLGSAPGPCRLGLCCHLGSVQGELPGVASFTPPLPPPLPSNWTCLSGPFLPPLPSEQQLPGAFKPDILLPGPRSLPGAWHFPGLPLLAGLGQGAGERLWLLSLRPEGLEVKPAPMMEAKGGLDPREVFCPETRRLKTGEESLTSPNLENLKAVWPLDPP
# In short: as §1
# ETS2 = molecular target: T8, ETS2 (Homo sapiens, UniProt P15036 1-469); details: protein: recombinant; tags: N-terminal GST; dsDNA, one strand shown
# T8 sequence: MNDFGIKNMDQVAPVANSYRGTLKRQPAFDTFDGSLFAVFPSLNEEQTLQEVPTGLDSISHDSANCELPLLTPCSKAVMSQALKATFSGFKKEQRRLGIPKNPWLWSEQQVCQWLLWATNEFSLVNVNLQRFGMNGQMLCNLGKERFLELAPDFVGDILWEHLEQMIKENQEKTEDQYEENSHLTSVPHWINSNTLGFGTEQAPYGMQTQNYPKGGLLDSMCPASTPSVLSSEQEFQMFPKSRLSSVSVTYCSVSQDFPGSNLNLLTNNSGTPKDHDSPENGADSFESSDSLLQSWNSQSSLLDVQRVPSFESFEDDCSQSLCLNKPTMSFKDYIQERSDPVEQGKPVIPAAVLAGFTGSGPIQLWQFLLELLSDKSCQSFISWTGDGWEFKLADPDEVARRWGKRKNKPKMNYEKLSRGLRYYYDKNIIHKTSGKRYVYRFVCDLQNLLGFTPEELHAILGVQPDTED
# In short: as §1
# SPDEF = molecular target: T9, SPDEF (Homo sapiens, UniProt O95238 1-335); details: protein: recombinant; tags: N-terminal GST; dsDNA, one strand shown
# T9 sequence: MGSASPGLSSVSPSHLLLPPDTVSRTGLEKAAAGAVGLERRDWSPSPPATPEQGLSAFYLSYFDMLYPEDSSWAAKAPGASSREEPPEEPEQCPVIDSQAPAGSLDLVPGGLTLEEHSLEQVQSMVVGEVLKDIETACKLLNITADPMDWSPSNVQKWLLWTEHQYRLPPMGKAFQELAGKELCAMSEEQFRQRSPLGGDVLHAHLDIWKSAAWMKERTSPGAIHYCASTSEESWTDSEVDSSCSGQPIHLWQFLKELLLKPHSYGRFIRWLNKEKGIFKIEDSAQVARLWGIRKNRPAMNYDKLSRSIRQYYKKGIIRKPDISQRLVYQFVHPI
# In short: as §1
# ETV7 = molecular target: T10, ETV7 (Homo sapiens, UniProt Q9Y603 1-341); details: protein: recombinant; tags: N-terminal GST; dsDNA, one strand shown
# T10 sequence: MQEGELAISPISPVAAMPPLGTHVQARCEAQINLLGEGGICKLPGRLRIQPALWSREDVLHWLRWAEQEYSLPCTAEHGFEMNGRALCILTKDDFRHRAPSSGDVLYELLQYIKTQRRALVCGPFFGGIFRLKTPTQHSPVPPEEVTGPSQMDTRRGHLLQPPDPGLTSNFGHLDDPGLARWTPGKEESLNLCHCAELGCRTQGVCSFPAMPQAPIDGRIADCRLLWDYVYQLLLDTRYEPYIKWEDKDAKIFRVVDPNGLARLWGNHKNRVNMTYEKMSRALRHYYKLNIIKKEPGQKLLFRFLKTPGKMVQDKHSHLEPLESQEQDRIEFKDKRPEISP
# In short: as §1
# ELF5 = molecular target: T11, ELF5 (Homo sapiens, UniProt Q9UKW6-2 1-255); details: protein: recombinant; tags: N-terminal GST; dsDNA, one strand shown
# T11 sequence: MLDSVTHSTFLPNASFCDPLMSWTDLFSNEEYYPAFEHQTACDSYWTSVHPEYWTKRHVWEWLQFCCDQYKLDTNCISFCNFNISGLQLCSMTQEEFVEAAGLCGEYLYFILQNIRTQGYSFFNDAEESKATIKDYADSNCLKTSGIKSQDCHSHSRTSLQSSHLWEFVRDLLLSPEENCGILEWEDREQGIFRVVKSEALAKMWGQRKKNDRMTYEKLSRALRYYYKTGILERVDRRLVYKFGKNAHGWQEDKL
# In short: as §1
# ETV3 = molecular target: T12, ETV3 (Homo sapiens, UniProt P41162-2 1-143); details: protein: recombinant; tags: N-terminal GST; dsDNA, one strand shown
# T12 sequence: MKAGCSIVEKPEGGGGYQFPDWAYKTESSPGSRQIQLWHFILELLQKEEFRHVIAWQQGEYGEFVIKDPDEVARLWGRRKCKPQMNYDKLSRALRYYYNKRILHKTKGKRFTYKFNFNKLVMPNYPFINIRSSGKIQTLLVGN
# In short: as §1
# ETV6 = ETV6 (Homo sapiens, UniProt P41212 1-452); details: protein: recombinant; tags: N-terminal GST; dsDNA, one strand shown
# Chain of ETV6 (P41212 whole entry): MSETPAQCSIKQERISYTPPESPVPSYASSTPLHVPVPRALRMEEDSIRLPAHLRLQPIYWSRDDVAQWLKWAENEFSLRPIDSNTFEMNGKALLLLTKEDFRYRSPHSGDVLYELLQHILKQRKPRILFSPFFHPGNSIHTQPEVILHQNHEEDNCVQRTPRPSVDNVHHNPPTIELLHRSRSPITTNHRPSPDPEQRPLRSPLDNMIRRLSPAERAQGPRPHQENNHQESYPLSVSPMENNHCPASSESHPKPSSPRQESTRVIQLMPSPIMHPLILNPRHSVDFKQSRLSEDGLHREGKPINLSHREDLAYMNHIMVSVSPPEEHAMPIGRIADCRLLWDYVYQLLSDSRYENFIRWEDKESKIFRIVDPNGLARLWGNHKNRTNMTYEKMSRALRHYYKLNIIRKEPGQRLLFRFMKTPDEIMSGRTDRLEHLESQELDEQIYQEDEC
# In short: as §1
sequence,measurement,setting,value
ATCGAA,binding signal,FEV,"1.08 fold enrichment (6-mer frequency, TF over GST control)"
same,binding signal,ETV5,"1.16 fold enrichment (6-mer frequency, TF over GST control)"
same,binding signal,HSF1,"1.87 fold enrichment (6-mer frequency, TF over GST control)"
same,binding signal,SPIC,"1.11 fold enrichment (6-mer frequency, TF over GST control)"
same,binding signal,ELF4,"1.14 fold enrichment (6-mer frequency, TF over GST control)"
same,binding signal,ELK4,"1.14 fold enrichment (6-mer frequency, TF over GST control)"
same,binding signal,ETV2,"1.07 fold enrichment (6-mer frequency, TF over GST control)"
same,binding signal,ELF3,"1.07 fold enrichment (6-mer frequency, TF over GST control)"
same,binding signal,CRX,"1.31 fold enrichment (6-mer frequency, TF over GST control)"
same,binding signal,ETV1,"1.13 fold enrichment (6-mer frequency, TF over GST control)"
same,binding signal,ERF,"1.18 fold enrichment (6-mer frequency, TF over GST control)"
same,binding signal,ETV3L,"1.16 fold enrichment (6-mer frequency, TF over GST control)"
same,binding signal,ETS2,"1.2 fold enrichment (6-mer frequency, TF over GST control)"
same,binding signal,SPDEF,"1.09 fold enrichment (6-mer frequency, TF over GST control)"
same,binding signal,ETV7,"1.25 fold enrichment (6-mer frequency, TF over GST control)"
same,binding signal,ELF5,"1.05 fold enrichment (6-mer frequency, TF over GST control)"
same,binding signal,ETV3,"1.03 fold enrichment (6-mer frequency, TF over GST control)"
same,binding signal,ETV6,"1.05 fold enrichment (6-mer frequency, TF over GST control)"
